Here are results for 18 compounds from publication PMC5540273 (PLoS ONE, 2017).

Among the test systems are CDKL3; CDKL5; CHEK1; CHEK2; CIT; CLK1; CLK2; CLK3; CLK4; CSF1R-autoinhibited.
Conditions in all cases: concentration: 1 μM, replicates: in singlicate; n = 1
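Further: KINOMEscan kinase panel screen.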

`O=C(Nc1ccc2c(c1)OCO2)NC1CCN(c2ccnc(NCc3ccc(F)cc3)n2)CC1` [GSK1379859]: the “%Inh” value in the test on CDKL3 stood at 0%; with CDKL5, 3%; with CHEK1 it was 19%; with CHEK2, 0%; with CIT, 0%; in the test with CLK1 it was 23%. Also, the “%Inh” value was determined as 0% with CLK2, 0% with CLK3, 10% in the test with CLK4 and 0% in the test on CSF1R-autoinhibited.

In the case of `Cc1ccc(Oc2ccc(Nc3ncnc4cc[nH]c34)cc2C)cn1`, the “%Inh” value in the test on CDKL3 stood at 3%; in the test with CDKL5 it was 3%; in the test on CHEK1, 6%; with CHEK2, 22%; with CIT it was 57%; in the test on CLK1, 0%. In addition, the “%Inh” value in the test on CLK2 was 0%; in the test on CLK3, 0%; in the test with CLK4, 24%; with CSF1R-autoinhibited, 0%.

Consider `CCCNC(=O)Nc1ccc(Oc2ncnc3ccn(C)c23)cc1`, for which the “%Inh” value with CDKL3 is recorded as 18%; in the test with CDKL5, 7%; in the test on CHEK1 it was 0%; in the test with CHEK2, 0%; with CIT, 1%; in the test with CLK1 it was 0%. Further, the “%Inh” value was found to be 0% with CLK2, 0% with CLK3, 4% in the test with CLK4 and 7% in the test on CSF1R-autoinhibited.

On to `COc1ccc(-c2coc3ccc(-c4nnc(SCc5cccc(C#N)c5)o4)cc23)cc1`, for which the “%Inh” value with CDKL3 is 0%; in the test on CDKL5, 9%; in the test with CHEK1 it was 0%; in the test on CHEK2 it was 0%; in the test with CIT, 5%; in the test on CLK1, 47%. The “%Inh” value turned out to be 10% in the test with CLK2, 0% with CLK3, 57% in the test with CLK4 and 0% in the test on CSF1R-autoinhibited.

As for `O=C(Nc1n[nH]c2nc(-c3ccccc3)c(Br)cc12)C1CC1` [SB-708998], the “%Inh” value is reported as 0% in the test with CDKL3; 0% with CDKL5; 15% in the test on CHEK1; 0% in the test on CHEK2; 19% in the test on CIT; 17% with CLK1. The “%Inh” value with CLK2 was found to be 0%; with CLK3, 0%; in the test on CLK4, 21%; with CSF1R-autoinhibited it was 0%.

For `COc1cc2ncn(-c3cc(OCCCc4ccccc4)c(C(N)=O)s3)c2cc1OC` [GSK205189], the “%Inh” value was 0% in the test on CDKL3; 2% in the test on CDKL5; 0% in the test on CHEK1; 0% with CHEK2; 10% in the test on CIT; 19% in the test on CLK1. Further, the “%Inh” value in the test on CLK2 stood at 0%; with CLK3, 0%; in the test with CLK4 it was 9%; in the test with CSF1R-autoinhibited, 0%.

Regarding `Nc1n[nH]c2ncc(-c3ccccc3)cc12` [SB-517081], the “%Inh” value was found to be 0% in the test with CDKL3; 0% with CDKL5; 12% in the test with CHEK1; 0% in the test with CHEK2; 29% with CIT; 21% in the test with CLK1. Moreover, the “%Inh” value in the test with CLK2 was 0%; with CLK3, 0%; in the test on CLK4, 66%; with CSF1R-autoinhibited, 0%.

With `Cc1nn2c(=O)cc(N3CCOCC3)nc2n1Cc1cccc(Cl)c1Cl` [GSK2342769], the “%Inh” value in the test with CDKL3 was 0%; in the test on CDKL5 it was 8%; in the test with CHEK1, 26%; with CHEK2 it was 0%; in the test on CIT, 10%; in the test with CLK1, 20%. Besides, the “%Inh” value came to 1% in the test on CLK2, 16% in the test with CLK3, 22% in the test on CLK4 and 0% with CSF1R-autoinhibited.

Regarding `CCCC(=O)Nc1n[nH]c2ncc(-c3cccc4ccccc34)cc12` [SB-642057], the “%Inh” value in the test with CDKL3 turned out to be 0%; with CDKL5, 3%; in the test with CHEK1, 0%; with CHEK2, 0%; with CIT it was 1%; in the test on CLK1, 30%. Moreover, the “%Inh” value in the test with CLK2 is given as 0%; in the test on CLK3 it was 0%; with CLK4, 8%; in the test with CSF1R-autoinhibited, 0%.

`Fc1cccc(CSc2nnc(-c3ccc4c(c3)CCO4)o2)c1`: the “%Inh” value in the test with CDKL3 amounted to 0%; with CDKL5, 16%; in the test with CHEK1 it was 0%; with CHEK2 it was 3%; in the test with CIT, 0%; in the test with CLK1, 73%. Further, the “%Inh” value in the test on CLK2 stood at 20%; in the test with CLK3 it was 0%; in the test on CLK4, 78%; with CSF1R-autoinhibited, 5%.

For `CCc1nc(-c2cccc(C)c2)c(-c2ccncc2)s1`, the “%Inh” value in the test with CDKL3 was found to be 7%; in the test on CDKL5, 0%; with CHEK1, 0%; in the test with CHEK2, 16%; with CIT, 72%; in the test on CLK1, 13%. In addition, the “%Inh” value in the test on CLK2 amounted to 6%; in the test with CLK3 it was 0%; with CLK4, 0%; in the test with CSF1R-autoinhibited, 0%.

With `COc1cc(Nc2nccc(N3CCC(NC(=O)C4COc5ccccc5O4)C3)n2)cc(OC)c1OC` (stereo not drawn) [GSK1379761], the “%Inh” value in the test on CDKL3 turned out to be 0%; in the test on CDKL5 it was 0%; in the test on CHEK1, 0%; in the test with CHEK2, 29%; in the test with CIT, 33%; with CLK1, 3%. For the same compound, the “%Inh” value in the test on CLK2 is reported as 0%; in the test on CLK3 it was 0%; with CLK4, 0%; in the test with CSF1R-autoinhibited, 58%.

For `Nc1nc(N)c2nc(-c3ccccc3)[nH]c2n1` [SKF-12778], the “%Inh” value amounted to 2% in the test with CDKL3; 4% with CDKL5; 0% in the test with CHEK1; 0% in the test on CHEK2; 17% in the test with CIT; 36% with CLK1. The “%Inh” value with CLK2 is 11%; in the test with CLK3, 13%; in the test with CLK4 it was 32%; with CSF1R-autoinhibited, 0%.

Turning to `CCc1ccc(-c2ccc3c(c2)-c2nn(C)cc2S(=O)(=O)N3C)cc1`, the “%Inh” value with CDKL3, in the test with CDKL5, in the test on CHEK1, in the test with CHEK2, in the test with CIT and in the test on CLK1 was 0% in each case. The “%Inh” value in the test on CLK2 was determined as 13%; in the test with CLK3, 0%; with CLK4, 0%; with CSF1R-autoinhibited it was 2%.

Take `COc1ccc(-c2cc3c(C)nc(N)nc3n([C@H]3CC[C@H](OCCO)CC3)c2=O)cn1`: the “%Inh” value with CDKL3 was 29%; with CDKL5 it was 0%; in the test on CHEK1, 0%; with CHEK2 it was 12%; with CIT it was 0%; in the test on CLK1 it was 0%. Moreover, the “%Inh” value with CLK2 was 0%; with CLK3, 0%; in the test with CLK4 it was 0%; in the test on CSF1R-autoinhibited it was 12%.

As to `COc1cc2nccc(Nc3cccc(Oc4ccccc4)c3)c2cc1OC.Cl` [GW284543], the “%Inh” value is given as 0% with CDKL3; 0% in the test on CDKL5; 0% with CHEK1; 0% in the test on CHEK2; 0% in the test on CIT; 21% in the test with CLK1. Moreover, the “%Inh” value in the test on CLK2 worked out at 0%; in the test with CLK3 it was 0%; in the test on CLK4, 0%; in the test on CSF1R-autoinhibited, 32%.

In the case of `Cc1nnc(-c2ccc3ncn(-c4ccc(S(C)=O)cc4)c3c2)o1` (stereo not drawn), the “%Inh” value with CDKL3 was 2%; in the test on CDKL5, 0%; with CHEK1 it was 1%; with CHEK2, 0%; with CIT, 35%; with CLK1, 46%. Moreover, the “%Inh” value in the test with CLK2 is 10%; in the test on CLK3 it was 0%; in the test with CLK4, 40%; with CSF1R-autoinhibited, 7%.

Consider `Nc1ncnc2c1ncn2-c1ccc(Cl)cc1` [AH2635], for which the “%Inh” value in the test on CDKL3 worked out at 0%; in the test on CDKL5, 0%; in the test with CHEK1, 0%; in the test with CHEK2, 0%; in the test on CIT, 26%; in the test on CLK1, 28%. Besides, the “%Inh” value in the test with CLK2 amounted to 19%; in the test with CLK3, 0%; in the test with CLK4, 3%; in the test on CSF1R-autoinhibited, 0%.
